Screening results (PubChem BioAssay)
p53 mut binder: binds human mutant p53 on microarray; hit rate 0.4% among 17,000; small molecule microarray binding, anti-GST fluorescence; AID 624136; calls only;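 active = compounds whose four printed spots each glow above background more than chance allows, each with a p-value under 7%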
p53 PUMA act: mutant p53 pathway reactivation; SW480 PUMA-promoter luciferase; AID 624151; hit rate 1.5% among 28,000; activation, % at 9.98 µM; in the data active = activation above about 52%
STAT3 SMM: STAT3 (human) binding. P40763. Small molecule microarray, His-STAT3 binding, anti-His fluorescence. calls only. hit rate 0.2% among 17,000. AID 624138;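 active = compounds whose four printed spots each show fluorescence over background unusually high for their array block, chance value under 7%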
NFkB binder: binders of human NF-kappa-B p105 | P19838 | Small molecule microarray, anti-His fluorescence binding | calls only | hit rate 1.3% among 17,000;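 active = spot fluorescence over background significantly raised, with a chance value under 7% in all four replicate spots of the compound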;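 also: probe protein is his-tagged human p50 processed subunit at 1 µg/ml; raw spot fluorescence signals with no normalization applied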
c-Myc SMM: binds human c-Myc on microarray | P01106 | small molecule microarray, His-c-Myc binding, anti-His fluorescence | calls only | hit rate 1.5% among 17,000;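 active = spot fluorescence over background with P-value below 7% in all four replicate spots, showing protein binding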;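 also: score is binary with 100 for all four spots passing and 0 otherwise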
Target sequence (P01106 whole entry, looked up): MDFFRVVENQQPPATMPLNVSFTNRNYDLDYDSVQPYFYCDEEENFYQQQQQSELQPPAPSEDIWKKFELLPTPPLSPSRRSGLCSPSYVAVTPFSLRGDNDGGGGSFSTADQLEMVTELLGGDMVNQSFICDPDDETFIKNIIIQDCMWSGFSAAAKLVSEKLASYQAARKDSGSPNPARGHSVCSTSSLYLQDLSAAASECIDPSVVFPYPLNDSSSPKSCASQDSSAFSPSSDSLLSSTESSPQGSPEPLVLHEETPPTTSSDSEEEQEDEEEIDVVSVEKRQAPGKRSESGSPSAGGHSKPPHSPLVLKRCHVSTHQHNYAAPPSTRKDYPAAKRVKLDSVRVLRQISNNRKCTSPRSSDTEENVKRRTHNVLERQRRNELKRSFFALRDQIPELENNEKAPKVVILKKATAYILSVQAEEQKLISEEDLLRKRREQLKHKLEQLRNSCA
* marks the source's active call; other numbers are inactive results; i = inactive; . = no result shown; + = active, no number. Compounds with a hit are over-represented: about 2.6% of the library has one in this group of screens.

SMILES | p53 mut binder | p53 PUMA act | STAT3 SMM | NFkB binder | c-Myc SMM
C[C@H](CO)N1C[C@H](C)[C@@H](CN(C)Cc2ccc(Cl)c(Cl)c2)Oc2c(NC(=O)C3CCOCC3)cccc2C1=O | i | -12.4 | i | i | i
C[C@H](CO)N1C[C@H](C)[C@@H](CN(C)C(=O)NC2CCCCC2)Oc2c(NC(=O)Nc3ccc(C(F)(F)F)cc3)cccc2C1=O | i | -37.3 | i | + | +
C[C@@H]1CCCCO[C@@H](CN(C)C(=O)Nc2cccc3ccccc23)[C@H](C)CN([C@@H](C)CO)C(=O)c2cc(NC(=O)c3ccncc3)ccc2O1 | i | -30.9 | i | + | +
Cc1cccc(NC(=O)CCC(=O)O)c1 | i | -6.1 | i | i | +
C[C@H]1CCCCO[C@@H](CN(C)C(=O)Nc2ccccc2)[C@@H](C)CN([C@@H](C)CO)C(=O)c2cc(NC(=O)c3ccncc3)ccc2O1 | i | 3.0 | i | i | i
Cc1noc(C)c1S(=O)(=O)Nc1ccc2c(c1)C(=O)N([C@H](C)CO)C[C@H](C)[C@@H](CN(C)C(=O)Nc1cccc3ccccc13)OCCCC[C@H](C)O2 | i | . | i | + | +
Cc1ccc(NC(=O)C(=O)NCc2ccccn2)cc1C | . | 94.3* | . | . | .
Cc1cc(Cl)ccc1OC(C)C(=O)Nc1ccc(C(=O)Nc2ccccc2C(=O)O)cc1 (stereo not drawn) | i | -8.8 | i | i | +
CCc1cccc(OCC(=O)Nc2cc([N+](=O)[O-])ccc2O)c1 | . | 74.4* | . | . | .
C[C@@H]1CN([C@@H](C)CO)C(=O)c2cccc(NC(=O)Nc3ccc(C(F)(F)F)cc3)c2O[C@H]1CN(C)C(=O)NC1CCCCC1 | i | -19.6 | + | i | i
C[C@H](CO)N1C[C@H](C)[C@H](CN(C)C(=O)NC2CCCCC2)Oc2c(NC(=O)Nc3ccc(F)cc3)cccc2C1=O | i | -26.3 | i | i | i
COc1ccccc1NC(=O)COc1ccc(C(=O)Nc2cccc(C(F)(F)F)c2)cc1 | . | 15.2 | . | . | .
NC(=O)CSCC(=O)Nc1ccc(Br)cc1 | . | -1.9 | . | . | .
COc1ccccc1CN1CCN(Cc2cccnc2)CC1 | i | 0.7 | i | i | +
Cc1noc(C)c1NC(=O)Nc1ccc2c(c1)C(=O)N([C@@H](C)CO)C[C@H](C)[C@H](CN(C)C(=O)C1CCCCC1)OCCCC[C@H](C)O2 | i | -6.6 | i | i | i
COC(=O)c1ccccc1NC(=O)c1ccc(NC(=O)C(C)Oc2ccccc2)cc1 (stereo not drawn) | . | 22.5 | . | . | .
C[C@@H]1CN([C@@H](C)CO)C(=O)c2cc(NC(=O)CCC(F)(F)F)ccc2O[C@@H](C)CCCCO[C@H]1CN(C)C(=O)Nc1ccccc1 | i | 4.4 | i | i | i
Clc1ccc(SCc2csc(-c3ccsc3)n2)cc1 | . | 60.8* | . | . | .
O=C(COc1cccc2ccccc12)Nc1cc([N+](=O)[O-])ccc1O | . | 66.9* | . | . | .
